From the supplement of paper PMC12819154, “High-throughput peptide-centric local stability assay extends protein–ligand identification to membrane proteins, tissues and bacteria” (Nature Structural & Molecular Biology, 2025) come the findings set out here.

Compound in the assay: CN[C@@H]1C[C@H]2O[C@@](C)([C@@H]1OC)n1c3ccccc3c3c4c(c5c6ccccc6n2c5c31)C(=O)NC4 [staurosporine]
Kind of assay: log2 fold change of tryptic peptide abundance, ligand vs vehicle (limited proteolysis) (log2 ratio); higher = more trypsin-susceptible (destabilized). The following applies: ligand concentration: 20 uM; sample: mouse liver crude lysate; replicate design: treated separately.

UniProt P36552, sequence (P36552 whole entry): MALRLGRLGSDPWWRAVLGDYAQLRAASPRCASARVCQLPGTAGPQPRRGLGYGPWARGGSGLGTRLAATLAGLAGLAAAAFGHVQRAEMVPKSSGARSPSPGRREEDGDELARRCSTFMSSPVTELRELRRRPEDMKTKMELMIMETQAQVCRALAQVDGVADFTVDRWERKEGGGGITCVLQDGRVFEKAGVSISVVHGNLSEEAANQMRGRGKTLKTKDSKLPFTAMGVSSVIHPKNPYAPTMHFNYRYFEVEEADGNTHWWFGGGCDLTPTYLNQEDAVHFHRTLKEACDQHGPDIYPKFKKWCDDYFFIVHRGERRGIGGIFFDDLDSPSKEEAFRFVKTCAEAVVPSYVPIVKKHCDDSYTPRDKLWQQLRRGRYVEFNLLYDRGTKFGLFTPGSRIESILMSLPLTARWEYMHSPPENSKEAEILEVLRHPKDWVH
UniProt P98154, sequence (P98154 whole entry): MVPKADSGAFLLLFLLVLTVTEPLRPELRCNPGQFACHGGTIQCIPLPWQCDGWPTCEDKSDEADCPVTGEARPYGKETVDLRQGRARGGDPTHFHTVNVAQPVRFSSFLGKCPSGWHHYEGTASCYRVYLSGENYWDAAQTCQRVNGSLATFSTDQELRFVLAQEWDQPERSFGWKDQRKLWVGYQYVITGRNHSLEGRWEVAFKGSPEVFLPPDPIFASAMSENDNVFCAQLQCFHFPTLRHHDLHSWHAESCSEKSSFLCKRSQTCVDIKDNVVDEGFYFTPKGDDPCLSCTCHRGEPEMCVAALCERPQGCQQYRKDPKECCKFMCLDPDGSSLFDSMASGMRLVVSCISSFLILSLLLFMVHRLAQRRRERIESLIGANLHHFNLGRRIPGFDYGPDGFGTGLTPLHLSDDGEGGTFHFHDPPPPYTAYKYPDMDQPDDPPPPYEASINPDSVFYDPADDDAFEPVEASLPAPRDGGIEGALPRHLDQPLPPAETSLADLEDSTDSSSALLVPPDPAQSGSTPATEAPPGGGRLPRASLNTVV
UniProt Q9D6U8, sequence (Q9D6U8 whole entry): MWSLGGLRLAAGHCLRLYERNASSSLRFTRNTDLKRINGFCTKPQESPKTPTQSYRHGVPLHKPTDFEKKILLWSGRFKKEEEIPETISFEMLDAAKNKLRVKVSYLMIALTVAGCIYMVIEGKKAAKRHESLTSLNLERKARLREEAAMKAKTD
UniProt Q8R1Z9, sequence (Q8R1Z9 whole entry): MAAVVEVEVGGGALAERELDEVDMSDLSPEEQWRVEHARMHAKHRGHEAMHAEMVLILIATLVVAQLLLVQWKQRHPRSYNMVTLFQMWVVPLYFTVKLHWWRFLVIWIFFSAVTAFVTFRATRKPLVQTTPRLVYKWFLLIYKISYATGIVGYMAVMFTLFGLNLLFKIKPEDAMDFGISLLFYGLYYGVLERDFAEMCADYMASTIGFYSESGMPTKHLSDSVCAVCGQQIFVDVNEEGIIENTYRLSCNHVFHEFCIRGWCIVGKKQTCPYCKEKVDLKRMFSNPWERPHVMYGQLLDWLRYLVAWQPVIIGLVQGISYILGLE
UniProt O70318, sequence (O70318 whole entry): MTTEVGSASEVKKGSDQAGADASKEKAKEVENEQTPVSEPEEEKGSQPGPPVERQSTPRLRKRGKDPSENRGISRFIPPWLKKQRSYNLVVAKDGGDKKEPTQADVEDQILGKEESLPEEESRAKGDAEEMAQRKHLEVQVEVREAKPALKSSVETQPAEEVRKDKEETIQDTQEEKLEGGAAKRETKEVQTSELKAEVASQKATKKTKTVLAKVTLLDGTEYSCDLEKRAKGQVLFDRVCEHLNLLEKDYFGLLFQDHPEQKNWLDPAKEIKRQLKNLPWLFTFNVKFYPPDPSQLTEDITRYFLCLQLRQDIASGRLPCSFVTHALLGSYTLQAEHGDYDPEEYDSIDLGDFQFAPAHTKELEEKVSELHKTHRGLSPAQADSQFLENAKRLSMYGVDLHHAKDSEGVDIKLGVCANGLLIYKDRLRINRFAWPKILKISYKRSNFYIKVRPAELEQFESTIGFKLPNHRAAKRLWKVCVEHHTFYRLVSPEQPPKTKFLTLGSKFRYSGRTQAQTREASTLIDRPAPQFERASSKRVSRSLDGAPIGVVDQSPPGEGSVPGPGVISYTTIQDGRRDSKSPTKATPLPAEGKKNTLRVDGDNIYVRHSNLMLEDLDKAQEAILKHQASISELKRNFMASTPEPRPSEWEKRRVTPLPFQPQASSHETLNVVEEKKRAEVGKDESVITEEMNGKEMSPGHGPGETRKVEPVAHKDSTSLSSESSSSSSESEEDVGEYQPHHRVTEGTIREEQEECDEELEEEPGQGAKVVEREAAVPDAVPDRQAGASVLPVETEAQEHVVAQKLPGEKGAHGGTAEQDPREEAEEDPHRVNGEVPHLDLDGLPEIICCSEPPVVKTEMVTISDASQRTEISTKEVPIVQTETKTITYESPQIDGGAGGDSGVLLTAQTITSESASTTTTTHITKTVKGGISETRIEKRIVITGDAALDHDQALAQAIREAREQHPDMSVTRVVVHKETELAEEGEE
UniProt P54823, sequence (P54823 whole entry): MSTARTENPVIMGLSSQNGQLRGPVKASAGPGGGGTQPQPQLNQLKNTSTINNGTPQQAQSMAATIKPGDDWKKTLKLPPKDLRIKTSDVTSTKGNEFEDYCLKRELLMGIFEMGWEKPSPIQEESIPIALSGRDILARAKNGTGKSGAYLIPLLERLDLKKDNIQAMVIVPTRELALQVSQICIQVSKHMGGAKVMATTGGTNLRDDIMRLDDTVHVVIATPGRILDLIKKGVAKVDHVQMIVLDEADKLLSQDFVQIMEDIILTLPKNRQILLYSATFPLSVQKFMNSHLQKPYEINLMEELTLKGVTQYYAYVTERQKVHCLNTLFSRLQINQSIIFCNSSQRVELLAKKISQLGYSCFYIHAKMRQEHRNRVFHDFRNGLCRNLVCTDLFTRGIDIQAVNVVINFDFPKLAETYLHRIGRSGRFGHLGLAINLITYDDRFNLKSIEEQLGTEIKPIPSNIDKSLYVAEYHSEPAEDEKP
UniProt Q99KH8, sequence (Q99KH8 whole entry): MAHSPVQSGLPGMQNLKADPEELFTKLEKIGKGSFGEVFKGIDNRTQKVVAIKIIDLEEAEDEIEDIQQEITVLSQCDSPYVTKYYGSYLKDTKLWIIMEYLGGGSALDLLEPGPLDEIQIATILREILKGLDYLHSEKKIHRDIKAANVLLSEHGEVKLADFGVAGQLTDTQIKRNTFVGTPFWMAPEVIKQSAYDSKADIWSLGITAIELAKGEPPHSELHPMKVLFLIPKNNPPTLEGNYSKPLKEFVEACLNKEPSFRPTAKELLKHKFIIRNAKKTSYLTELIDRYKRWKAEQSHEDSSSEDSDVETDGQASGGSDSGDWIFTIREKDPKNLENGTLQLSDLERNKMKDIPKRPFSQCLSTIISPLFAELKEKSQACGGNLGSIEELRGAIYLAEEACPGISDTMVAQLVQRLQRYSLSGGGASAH
UniProt Q3U3Q1, sequence (Q3U3Q1 whole entry): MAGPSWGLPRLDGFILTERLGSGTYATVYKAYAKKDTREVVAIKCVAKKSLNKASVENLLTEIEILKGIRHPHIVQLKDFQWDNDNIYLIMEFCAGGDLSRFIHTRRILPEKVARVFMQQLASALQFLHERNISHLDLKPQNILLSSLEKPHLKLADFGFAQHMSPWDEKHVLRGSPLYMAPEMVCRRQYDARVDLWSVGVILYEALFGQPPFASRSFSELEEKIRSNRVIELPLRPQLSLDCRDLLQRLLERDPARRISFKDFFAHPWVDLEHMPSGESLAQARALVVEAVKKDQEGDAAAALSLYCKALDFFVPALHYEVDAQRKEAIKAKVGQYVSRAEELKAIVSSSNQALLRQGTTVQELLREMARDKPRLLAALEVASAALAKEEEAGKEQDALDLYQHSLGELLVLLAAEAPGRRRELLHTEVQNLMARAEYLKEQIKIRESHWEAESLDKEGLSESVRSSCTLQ
UniProt Q3UHJ0, sequence (Q3UHJ0 whole entry, looked up): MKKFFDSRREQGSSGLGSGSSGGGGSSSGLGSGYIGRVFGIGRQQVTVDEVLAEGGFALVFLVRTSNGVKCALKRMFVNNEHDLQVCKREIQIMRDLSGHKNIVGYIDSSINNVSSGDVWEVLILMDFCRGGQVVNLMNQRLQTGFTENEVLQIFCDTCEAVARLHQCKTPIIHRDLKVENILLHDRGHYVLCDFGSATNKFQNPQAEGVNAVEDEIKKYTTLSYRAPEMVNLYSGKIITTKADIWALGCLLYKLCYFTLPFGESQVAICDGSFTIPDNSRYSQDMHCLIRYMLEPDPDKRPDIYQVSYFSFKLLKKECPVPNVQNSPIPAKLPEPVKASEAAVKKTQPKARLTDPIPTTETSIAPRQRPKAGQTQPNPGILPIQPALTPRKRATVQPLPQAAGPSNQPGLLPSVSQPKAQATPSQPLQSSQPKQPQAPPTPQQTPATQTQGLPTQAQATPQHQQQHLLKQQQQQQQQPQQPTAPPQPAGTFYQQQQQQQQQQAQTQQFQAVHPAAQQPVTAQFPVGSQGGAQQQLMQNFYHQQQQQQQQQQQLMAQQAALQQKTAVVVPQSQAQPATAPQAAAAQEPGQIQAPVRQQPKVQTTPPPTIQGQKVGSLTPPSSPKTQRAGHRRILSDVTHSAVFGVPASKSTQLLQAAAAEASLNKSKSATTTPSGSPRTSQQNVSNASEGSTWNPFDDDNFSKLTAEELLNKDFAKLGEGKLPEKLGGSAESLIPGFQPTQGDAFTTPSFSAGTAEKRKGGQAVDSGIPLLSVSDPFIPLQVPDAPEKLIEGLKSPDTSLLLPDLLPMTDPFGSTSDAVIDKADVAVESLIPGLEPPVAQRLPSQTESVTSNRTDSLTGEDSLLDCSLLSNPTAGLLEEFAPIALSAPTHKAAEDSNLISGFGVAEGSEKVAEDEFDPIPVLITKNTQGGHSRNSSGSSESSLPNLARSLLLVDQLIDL

“UniProt Q3UU96 (peptide sequence: LHREDFEILK, peptide start residue: 72)”: the log2 fold change was -1.65. As to “UniProt P98154 (peptide sequence: GGDPTHFHTVNVAQPVR, peptide start residue: 89)”, the log2 fold change is -1.16. The same measure for “UniProt Q9D6U8 (peptide sequence: HESLTSLNLER, peptide start residue: 130)”: 0.435.

In the case of “UniProt Q3U3Q1 (peptide sequence: VIELPLRPQLSLDCR, peptide start residue: 230)”, the log2 fold change is -2.

“UniProt Q8R1Z9 (peptide sequence: LSCNHVFHEFCIR, peptide start residue: 249)”: the log2 fold change came out at 1.08. With “UniProt P36552 (peptide sequence: NPYAPTMHFNYR, peptide start residue: 240)”, the log2 fold change was -0.601.

Turning to “UniProt Q99KH8 (peptide sequence: GEPPHSELHPMK, peptide start residue: 215)”, the log2 fold change is -1.74. The same measure for “UniProt Q3UHJ0 (peptide sequence: DLKVENILLHDR, peptide start residue: 176)”: -4.22; for “UniProt P30561 (peptide sequence: HKLDFTPIGCDAK, peptide start residue: 285)”: -1.1. For the target “UniProt O70318 (peptide sequence: RVTPLPFQPQASSHETLNVVEEK, peptide start residue: 654)”, the log2 fold change was -0.88. For “UniProt P54823 (peptide sequence: LDLKKDNIQAMVIVPTR, peptide start residue: 158)” the value was 1.16.
